CBFb-RUNX1 inh: CBF-beta/RUNX1 interaction disruption; Q01196+Q13951; AID 1477; AlphaScreen CBFb-His/RUNX1-biotin binding, biochemical; 230,000 tested, under 10 active; Potency, µM (titrated, usually from 59.8 µM), inactives show at the highest dose activity, negative = inhibition, usual class: inhibitors; active means well fitted curve in the direction sought with a large enough effect; inconclusive means small, poorly fitted or top-dose-only effect, or another doubt; inactive means no such curve, though single readings can be large; an effect the other way counts as inactive or inconclusive; further: % of control where 0% means no effect
Target sequence (Q01196 whole entry, looked up): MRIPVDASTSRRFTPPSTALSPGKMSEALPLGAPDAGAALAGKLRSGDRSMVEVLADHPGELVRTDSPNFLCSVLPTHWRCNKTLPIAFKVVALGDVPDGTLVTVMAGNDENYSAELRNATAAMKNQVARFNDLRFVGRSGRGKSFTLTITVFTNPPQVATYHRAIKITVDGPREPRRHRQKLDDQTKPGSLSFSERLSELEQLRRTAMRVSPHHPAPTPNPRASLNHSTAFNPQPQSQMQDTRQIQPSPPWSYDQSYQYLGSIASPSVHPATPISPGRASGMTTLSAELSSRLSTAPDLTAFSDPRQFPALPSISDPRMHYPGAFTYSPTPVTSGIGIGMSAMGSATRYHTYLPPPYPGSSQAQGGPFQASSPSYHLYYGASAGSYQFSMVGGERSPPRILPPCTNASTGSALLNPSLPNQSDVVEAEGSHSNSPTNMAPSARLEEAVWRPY
Target sequence (Q13951 whole entry, looked up): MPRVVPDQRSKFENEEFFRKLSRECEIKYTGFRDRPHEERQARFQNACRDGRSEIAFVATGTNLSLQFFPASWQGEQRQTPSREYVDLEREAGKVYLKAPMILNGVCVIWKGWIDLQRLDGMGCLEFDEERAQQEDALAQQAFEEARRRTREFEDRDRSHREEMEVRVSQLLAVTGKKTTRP
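His-tagged CBF-beta and biotinylated RUNX1 (30 nM each) were premixed 20 min at room temperature, exposed to compound for 15 min, then given nickel-chelate and streptavidin AlphaScreen beads (50 ng each). After 90 min, AlphaScreen signal was read.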
ALDH1A1 block: ALDH1A1 (human) enzyme inhibition; actives 7.3% (n = 220,000); Purified ALDH1A1, NADH fluorescence, propionaldehyde substrate; P00352; Potency, µM (series often up to 75.3 µM), without a hit: top-dose activity, negative = inhibition, usual class: inhibitors;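 further: potency means the concentration at half of the fitted maximal effect; plate controls were no enzyme wells and a reference inhibitor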
HPGD inh: blocks human HPGD enzyme activity | Potency, µM, for the others: at the top dose activity change, negative = inhibition, actives largely listed as inhibitors | purified HPGD, NADH fluorescence kinetic, PGE2 substrate | AID 894 | P15428 | actives 4.3% (n = 150,000); further: potency means the concentration at half of the fitted maximal effect; on the % scale 0 is the no-effect control and ±100 the full control effect
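20 nM HPGD preincubated 15 min at room temperature with compound in 50 mM Tris-HCl pH 8, 0.01% Tween 20. Started with 1 mM NAD+ and 30 uM prostaglandin E2; NADH fluorescence (360/450 nm) read 5 times over 30-s intervals, last minus first.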
HTT ATP protect: protects HTT-Q103 PC12 cells, measured by ATP; PC12 HTT-Q103 induced, cytoprotection, ATP luminescence, 40 h; Potency, µM (doses to about 56.4 µM), inactives show cytoprotection (ATP increase), actives largely listed as activators; actives 0.14% (n = 230,000); active means well fitted curve in the direction sought with a large enough effect; inconclusive means small, poorly fitted or top-dose-only effect, or another doubt; inactive means no such curve, though single readings can be large; an effect the other way counts as inactive or inconclusive; further: potency means the concentration at half of the fitted maximal effect; % of control where 0% means no effect; nearly all actives have a fitted effect of over 45% in size
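ATP quantification (ATPlite) reports survival of PC12 cells in which tebufenozide, 100 nM final, switches on Htt exon 1 with 103 glutamines linked to GFP; compounds are titrated.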
KDM4E inh: blocks human JMJD2E demethylase activity; JMJD2E catalytic domain, FDH-coupled NADH fluorescence (FDH is formaldehyde dehydrogenase); actives 1.6% (n = 230,000); Potency, µM (doses to about 57.1 µM), for inactives: at the highest dose activity change, negative = inhibition, hits mostly inhibitors; B2RXH2;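 further: potency means the concentration at half of the fitted maximal effect; 0% = wells with enzyme and -100% = buffer wells without enzyme; nearly all actives have a fitted effect of over 50% in size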
HTT aggregate: inhibitors of mutant huntingtin aggregate formation in PC12 cells | actives 1.1% (n = 220,000) | Potency, µM (doses to about 46.1 µM), inactives show at the highest dose activity change, negative = inhibition, actives largely listed as inhibitors | AID 1688 | PC12 HttQ103-GFP aggregates, Acumen cytometry, 40 h; active means well fitted curve in the direction sought with a large enough effect; inconclusive means small, poorly fitted or top-dose-only effect, or another doubt; inactive means no such curve, though single readings can be large; an effect the other way counts as inactive or inconclusive; further: potency means the concentration at half of the fitted maximal effect; on the % scale 0 is the no-effect control and ±100 the full control effect; nearly all actives have a fitted effect of over 60% in size
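PC12 cells with ecdysone-inducible HTT exon1 Q103-GFP, induced by 100 nM tebufenozide, given compounds in a concentration series. GFP aggregates (1–25 um, 6 SD above background) counted in lysates by laser-scanning cytometry, 488 nm excitation.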
* marks the source's active call; other numbers are inactive results; ? = inconclusive; . = no result shown; ! = repeats disagree; [ ] = remark or other dose. The list is not random: actives were taken first. Their share in the collection is about 9.8%. Unless noted, the call rests on the fitted dose curve; in most records, active means well fitted inhibition curve with a large enough effect (not every such curve was filed as active); inconclusive means small, poorly fitted or top-dose-only effect, or another doubt; inactive means no such curve, though single readings can be large or run the other way.

SMILES | CBFb-RUNX1 inh | ALDH1A1 block | HPGD inh | HTT ATP protect | KDM4E inh | HTT aggregate
C[CH2][Hg][S]c1ccccc1C(=O)O | 17% | 0.18µM* | 0.28µM* | -323% | -24% | 2.5µM*
S=C(S)N1CCNCC1 | . | . | . | 23% | . | 10%
Cc1ccc(/C=C2\C(=O)NC(=S)N(c3ccccc3F)C2=O)s1 | -2% | 8.9µM* | 2.2µM* | -11%[10 µM] | -1% | 0%
COc1ccc(CN2C(=O)NC(=O)/C(=C/c3ccc([N+](=O)[O-])s3)C2=O)cc1 | . | 4µM* | . | 8%[10 µM] | 25µM* | -8%[9.22 µM]
FC(F)=C(F)CCSc1ncn[nH]1 | 0% | 1% | . | -19%[1.9 µM] | 4.5µM* | 3%[9.22 µM]
CC(Cc1ccc(C(C)(C)C)cc1)CN1CC(C)OC(C)C1 (configuration not stated) | 23% | . | . | . | . | .
O=C1NC(=O)C(=Cc2ccc(N3CCOCC3)o2)C(=O)N1 | -9% | 0% | . | . | 18µM* | 25%
COc1ccc(OC)c(-n2c(O)c(/C=C3\C(C)=Nc4ccccc43)c(=O)[nH]c2=O)c1 | -3% | . | . | 0%[10 µM] | -9% | 22%[9.22 µM]
CC(C)COC(=O)c1ccccc1C(=O)OCC(C)C | 10%[21.7 µM] | ? | -9% | -18% | 8% | 5%[9.22 µM]
O=C(O)COc1ccccc1 | 0%[21.7 µM] | -5% | -14% | -30% | . | 20%
O=Cc1ccc(O)c(O)c1 | 3% | -15% | -7% | . | 4.5µM* | -18%
CCN1C[C@]2(C)CC[C@@H](O)[C@]34[C@@H]5CC6[C@@H](OC)C[C@@](O)([C@H]5[C@@H]6O)[C@@H](C[C@@H]23)[C@H]14 | . | . | . | -4%[1.9 µM] | . | .
O=C(Cl)c1ccccc1F | 3%[21.7 µM] | ? | -14% | ? | . | .
O=[N+]([O-])c1ccc(N2CCNCC2)c2ncccc12 | 9% | 9% | -8% | 5%[10 µM] | 1% | 18%
CC1=NN(c2ccccc2)C(=O)[C@@H]1N=Nc1ccc([As](=O)(O)O)c(O)c1 | . | 3.5µM* | -6% | -4%[10 µM] | . | .
Cc1ccc(C(=O)c2ccc(CC(=O)O)n2C)cc1 | 11% | 2% | 16µM*! | -98% | -9% | -3%[20.6 µM]
CC(C)C[C@H](NP(=O)(O)O[C@@H]1O[C@@H](C)[C@@H](O)[C@@H](O)[C@H]1O)C(=O)N[C@@H](Cc1c[nH]c2ccccc12)C(=O)O | . | . | . | -11%[1.9 µM] | . | .
O=C1NC(=O)N(c2ccccc2)C(=O)/C1=C/c1ccc(Sc2ccccc2)o1 | 11% | 0% | -18% | -22% | ? | -8%
O=[N+]([O-])c1cc([N+](=O)[O-])c2ccccc2c1 | -10%[21.7 µM] | -6% | -10% | -6% | . | .
O=Cc1cn(Cc2c(F)cccc2Cl)c2ccccc12 | 0% | 3.2µM* | . | -28% | 1% | ?
CCN(CC)c1ccc(/C=C/[N+](=O)[O-])cc1 | -6% | ? | . | -20% | 4% | -8%
Cc1ccc2cc3c(ccc4ccccc43)c3c2c1CC3 | 13% | ? | . | -42% | . | .
C=C(C)CSc1nnc([C@@H](N)Cc2c[nH]c3ccccc23)o1 | -4% | 16µM* | ? | 7%[0.074 µM] | -24% | 2%
CN(C)c1ccc(/C=C2/C(=O)NC(=O)N(Cc3ccco3)C2=O)cc1 | ? | 1µM* | 10µM* | -19%[10 µM] | -30% | -18%
O=C(O)c1ccccc1O | 7% | ? | ? | 19% | ? | -4%
SMILES | CBFb-RUNX1 inh | ALDH1A1 block | HPGD inh | HTT ATP protect | KDM4E inh | HTT aggregate
Cc1cc(/C=C2/C(=O)NC(=O)N(Cc3ccco3)C2=O)c(C)n1-c1ccccc1 | ? | 8.9µM* | ? | . | -8% | 13%
O=C(/C=C/c1ccc(Cl)cc1)N[C@@]12CCC(=O)[C@@H]3Oc4c(O)ccc5c4[C@@]31CCN(CC1CC1)C2C5 | 7% | 7% | . | . | . | .
O=C1NC(=S)NC(=O)C1C/C=C/c1ccccc1 | -3% | 28µM* | 10µM* | -23% | -6% | 17%[9.22 µM]
C=CCn1c(=O)c(C=Nc2c(OC)cccc2[N+](=O)[O-])c(O)n(CCCC)c1=O | 0% | 13µM* | -14% | 2%[10 µM] | -7% | -8%
CN1C(=O)C(=Cc2ccc(N3CCCCCC3)cc2)C(=O)N(C)C1=O | 7% | 0.11µM* | . | -9%[10 µM] | -13% | -1%[9.22 µM]
CC1CCCN(CC(=O)c2ccc(Cl)c(Cl)c2)C1 (configuration not stated) | 6% | 2µM* | . | 7%[10 µM] | -12% | 11%
COc1ccc(CC(=O)NC(=S)NNC(=O)COc2c(C)cccc2C)cc1 | -1% | ? | -16% | . | -6% | -3%
O=c1[nH]c2sccc2c2ccccc12 | 6% | . | . | . | . | .
N=c1sc2c(n1Cc1ccccc1)CCCC2 | -4% | 4% | -10% | -6%[10 µM] | -1% | -3%
CCCCCCCCCCCCCCCC[n+]1ccccc1 | ? | -4% | -5% | -65% | 0% | 16µM*
O=c1ccn([C@@H]2O[C@H](COP(=O)(O)OP(=O)(O)O)[C@@H](O)[C@H]2O)c(=O)[nH]1 | ? | -5% | -18% | -153% | 7% | .
CC(=O)C(Sc1ncnc2c1nnn2-c1ccc(F)cc1)C(=O)N(C)C (configuration not stated) | 4% | 2.5µM* | 11µM* | 10% | -20% | 7%
Cc1ccccc1C1=NCC(=O)N(CC(=O)NCc2ccco2)c2sc3c(c21)CCCC3 | -4% | 40µM* | 40µM* | 0% | 3% | 2%
O=C1N=C(N2CCCCC2)SC1=C1CCCCC1 | 7% | 8.9µM* | 20µM* | -12% | 3% | 19%
CCCC(=O)O[C@@H]1[C@@H](C)[C@@]2(O)[C@@H](C=C(CO)C[C@@]3(O)C(=O)C(C)=C[C@@H]23)[C@@H]2C(C)(C)[C@]12OC(=O)CCC | 4% | . | . | . | . | .
NC[C@@H]1O[C@H](O[C@H]2[C@H](O)[C@@H](O[C@H]3[C@H](O)[C@H](N)C[C@H](N)[C@H]3O[C@@H]3O[C@H](CO)[C@@H](O)[C@H](O)[C@@H]3N)O[C@H]2CO)[C@@H](N)[C@H](O)[C@@H]1O | 6%[21.7 µM] | -5%[20.9 µM] | 2% | 0%[40.3 µM] | 0%[25.5 µM] | .
CCN(CC)CCN=Cc1c(O)n(CCC2=CCCCC2)c(=O)[nH]c1=O | 9% | ? | -6% | 13% | 3% | -10%
S=C=Nc1cccc2ccccc12 | -1%[21.7 µM] | ? | ? | 12% | . | .
O=Cc1cn(Cc2ccccc2F)c2ccccc12 | 14% | 0.45µM* | . | -69% | -17% | ?
O=[N+]([O-])c1ccccc1 | 1%[21.7 µM] | 32µM* | -10% | ? | . | -5%

Screening results deposited in PubChem by National Center for Advancing Translational Sciences (NCATS).
